Compound activity as filed in PubChem.
SW480 rerep = DNA re-replication induction in SW480 cells. SW480 DNA re-replication, Hoechst DNA content imaging, 48 h. Potency, µM (top dose mostly 46.1 µM), inactives show at the top dose re-replication activation, actives largely listed as activators. 340,000 compounds, 1.8% hits; further: % of control where 0% means no effect; nearly all actives have a fitted effect of over 55% in size
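Per well, 250 cells were exposed to pinned compound for 48 hr. Nuclear DNA was visualised with Hoechst (40 min, 37 C) and total object intensity recorded by fluorescence scanning.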
HT1080 IDH1KD tx = HT-1080 IDH1 knockdown cell toxicity (counter line); HT-1080 IDH1 knockdown viability, ATP luminescence, 48 h; Potency, µM (doses to about 46.1 µM), without a hit: top-dose activity, negative = toxicity, hits mostly cytotoxic; 360,000 compounds, 2% hits; AID 686971;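 further: 0% = DMSO wells and -100% = cell-free medium wells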
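% activity derives from luminescence (CellTiter-Glo), normalised to DMSO and no-cell wells. HT-1080-IDH1KD cells, 750/well, had 48 h compound exposure at 37 °C.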
MCF10A rerep = inducers of DNA re-replication in MCF 10A breast cells. MCF 10A DNA re-replication, Hoechst nuclear intensity, 48 h. 350,000 compounds, 2.9% hits. Potency, µM (series often up to 46.1 µM), for inactives: at the top dose activity, positive = re-replication, hits mostly activators; further: % of control where 0% means no effect; nearly all actives have a fitted effect of over 50% in size
KB-V1 MDR tox = KB-V1 MDR subline cytotoxicity | KB-V1 MDR cells viability, CellTiter-Glo, 72 h | Potency, µM (highest dose often 46.1 µM), most hits filed as cytotoxic | 400,000 compounds, 3.4% hits | AID 1347076; further: on the % scale 0 is the no-effect control and ±100 the full control effect; nearly all actives have a fitted effect of over 60% in size
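KB-V1, DMEM (no phenol red) + 10% FBS; cpd pin-transferred, titration series; 72 h, 37 degrees C; CellTiter-Glo, luminescence. Data normalized, curve-fit.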
KB-3-1 cytotox = kills parental KB-3-1 adenocarcinoma cells; KB-3-1 viability, CellTiter-Glo ATP luminescence, 72 h; Potency, µM (titrated, usually from 46.1 µM), usual class: cytotoxic; 400,000 compounds, 1.4% hits; further: on the % scale 0 is the no-effect control and ±100 the full control effect; nearly all actives have a fitted effect of over 60% in size
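Parental KB-3-1 adenocarcinoma cells in phenol-red-free DMEM with 10% FBS were pin-treated with compounds at several concentrations, incubated 72 h at 37 °C, and viability read by CellTiter-Glo luminescence; concentration-effect curves were fitted after normalization.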
HT1080-NT tox = kills 2HG-producing HT-1080-NT fibrosarcoma cells | HT-1080-NT fibrosarcoma viability, CellTiter-Glo ATP luminescence, 48 h | Potency, µM (titrated, usually from 46.1 µM), for the others: at the top dose activity, negative = less viability, most hits filed as cytotoxic | 360,000 compounds, 1.6% hits | AID 686970;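 further: NT is the 2HG producing partner of a matched IDH1 knockdown line; 0% = DMSO-treated cells and -100% = media-only wells without cells; nearly all actives have a fitted effect of over 55% in size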
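Viability of the 2HG-overproducing fibrosarcoma line after 48 hours of compound exposure at 37 degrees C was determined by luminescence with CellTiter-Glo, and concentration-effect curves were then fitted and categorized.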
Starred values were filed as active, the others as inactive; i = inactive; ? = inconclusive; · = no result shown; ! = not confirmed by another sample; [ ] = dose if it differs, or a comment. A selection: hits, their analogues and other compounds. The true share with any hit is near 7.9%. The call rests on the fitted dose curve; in most records, active means well fitted curve in the direction sought with a large enough effect; inconclusive means small, poorly fitted or top-dose-only effect, or another doubt; inactive means no such curve, though single readings can be large; an effect the other way counts as inactive or inconclusive. Potency means the concentration at half of the fitted maximal effect.

SMILES	SW480 rerep	HT1080 IDH1KD tx	MCF10A rerep	KB-V1 MDR tox	KB-3-1 cytotox	HT1080-NT tox
O=C1CCC(c2ccccc2)c2ccccc21 (centres undefined)	-8%	2%	-4%	i	i	0%
COc1ccc(CCNC(=O)Cn2nnc(C(=O)Nc3ccc(Br)cc3)c2N)cc1OC	9%	-18%	12%	i	i	-24%
O=[N+]([O-])c1cccc2c(Cl)ccnc12	-6%	-4%	-1%	i	i	0%
COc1ccc(OC)c(Nc2cc(C)nc3ccc(C)cc23)c1	18µM*	3.7µM*	?	5.2µM*	7.3µM*	5.2µM*
Cc1nc(NCCc2ccc(Cl)cc2)c2nnn(Cc3ccccc3)c2n1	-2%	8%	-1%	i	i	-1%
O=C(NC1CCCCC1)C(c1ccc(O)cc1)N(CC1CCCO1)C(=O)C1COc2ccccc2O1 (centres undefined)	10%	4.6µM*	0%	21µM*	i	4.6µM*
S=C(Nc1ccc2nsnc2c1)N1CCCCCC1	?	7%	1%	i	i	5%
O=C(CCC(=O)Nc1ccc(Br)cc1)N/N=C/c1ccccc1F	0%	-10%	-1%	i	i	-22%
CCN(CC)S(=O)(=O)c1ccc(N2C(=O)CC2(/C=C/c2ccccc2)C(=O)NC2CCCC2)cc1 (centres undefined)	?	-8%	?	2.6µM*	i	0%
CC(=O)C1=C(C)OC(N)=C(C#N)C1c1cc([N+](=O)[O-])ccc1Cl (centres undefined)	3.3µM*	?	?	i	i	16µM*
Cc1cc(/C=C2\C(=N)N3N=C(CC(=O)N4CCOCC4)SC3=NC2=O)c(C)n1-c1ccccc1	-11%	-9%	-16%	i	i	-1%
CC(C)(c1ccccc1)c1ccc(OCC(O)CN2CCCC2)cc1 (centres undefined)	16µM*	?	?	i	?	?
O=C(Nc1ccccc1OCc1ccccc1)c1ccccc1Br	?	-4%	0.58µM*	?	i	0%
Cc1c(NC(=O)c2cc(-c3ccccc3)nc3ccccc23)c(=O)n(-c2ccccc2)n1C	7%	3%	?	·	·	1%
CCSc1cnn(-c2ccccc2)c(=O)c1Cl	?	?	?	i	i	?
CC(=O)[C@@]1(O)CC[C@H]2[C@@H]3C[C@H](C)C4=CC(=O)C=C[C@]4(C)[C@@]3(F)[C@@H](O)C[C@@]21C	2%	?	5%	i	?	17%
CC(=O)Nc1cccc(OCc2c(F)cccc2Cl)c1	-19%	-15%	28%	i	i	-10%
O=C(Cn1c(=O)n(-c2ccc(Cl)cc2)c(=O)c2c3c(sc21)CCC3)c1ccccc1	·	·	·	i	i	·
COc1ccc(Cc2nn3c(-c4ccccc4OC)nnc3s2)cc1	-12%	1%	-2%	?	i	-4%
CCN(c1ccccc1)S(=O)(=O)c1ccc(C(=O)NC2CCN(Cc3ccccc3)CC2)cc1	?	?	?	?	16µM*	-17%
CN1CCc2c(n(CC(O)CNCc3ccccc3)c3ccccc23)C1=O (centres undefined)	4%	?	1%	i	i	?
CCOC(=O)c1sc(NC(=O)CCSC)nc1C	?	-4%	8%	?	i	-10%
Cc1ccc(Nc2nc(CSc3nnnn3-c3ccccc3)cs2)cc1	3%	-29%	8%	15µM*	?	-27%
CCOC(=O)C(Cc1ccc(O)cc1)Nc1nc2ccccc2o1 (centres undefined)	-4%	-2%	3%	21µM*	i	7%
CCc1nnc(NC(=O)CSc2nnc3c(C)cc4c(C)ccc(C)c4n23)s1	?	6.5µM*	9.2µM*	i	4.1µM*	5.8µM*
Brc1ccccc1C1CC(c2ccccc2)=Nc2ccccc2N1 (centres undefined)	?	-25%	23µM*	i	i	-22%
CCCCCCC(=O)N1CCC(c2nc3c(nnn3Cc3ccccc3Cl)c(=O)[nH]2)CC1	15%	11µM*	0%	i	i	13µM*
